Data as given in PubChem BioAssay (NCATS).
Records with an inconclusive call do not appear. A number with no mark means an inactive call. Activity calls are given as the source filed them. Calls follow the shape of the dose curve; as a rule, active = well fitted inhibition curve with a large enough effect; inconclusive = small, poorly fitted or top-dose-only effect, or effect the other way; inactive = flat fitted curve, though single readings scatter.

Assay: qHTS for Inhibitors of Plasmodium falciparum (CP250) proliferation (AID 504320)
Conditions: P. falciparum CP250 in erythrocytes, SYBR Green DNA, 72 h; series mostly up to 6.7 µM; activity change, negative = inhibition: at the top concentration
Method in brief: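 Parasite growth measured as SYBR Green DNA fluorescence (ex 485, em 535 nm) after overnight lysis following 72 h culture at 37 °C, 0.3% parasitemia, 2.5% hematocrit. Values normalized against DMSO and 0.29 uM artemisinin controls, with plate-stack correction.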

Compound	activity change, negative = inhibition	Potency
CCN1C(=O)N[C@@H](CCc2ccccc2)C(C(C)=O)=C1C	-1.74%	
COC(=O)CCCC1=CC2=C(c3ccccc3)C(=O)C(C)(OC(=O)C3CCCC3)C(=O)C2=CN1C(CO)CO (stereo unspecified)		inactive
CCCCC1=CC2=CC(=O)C(C)(OC(=O)CC)C(=O)C2=CN1C(CO)CO (stereo unspecified)	-0.912%	
CCN1C(=O)N[C@@H](c2ccco2)C(C(C)=O)=C1C	0.505%	
CCN(CC)CCCN1C=C2C(=O)C(C)(OC(=O)C3CCCC3)C(=O)C(c3ccccc3)=C2C=C1CCCC(=O)OC (stereo unspecified)	-0.877%	
CC(=O)C1=C(C)N(Cc2ccccc2)C(=O)N[C@H]1c1cccc(F)c1	-3.26%	
COCCN1C(=O)N[C@@H](c2cccc(F)c2)C(C(C)=O)=C1C	-3.58%	
C[C@H]1Cc2c(-c3ccccc3)nc3c(c2CO1)CN(C(=O)C1CCCCC1)CC3	-2.29%	
COC(=O)C1=C(C)N(Cc2ccccc2)C(=S)NC1c1cccc(F)c1 (stereo unspecified)	4.87%	
COC/C=C/C1=CC2=CC(=O)C(C)(OC(=O)c3cnc4ccccc4n3)C(=O)C2=CN1c1ccc(CO)cc1 (stereo unspecified)	-0.552%	
CCN1C(=O)N[C@H](c2ccccc2)C(C(C)=O)=C1C	2.5%	
CCN(CC)CCCN1C=C2C(=O)C(C)(OC(=O)CCC(=O)OC)C(=O)C=C2C=C1C1CC1 (stereo unspecified)	-2.19%	
CCOC(=O)CN1C(=O)N[C@@H](c2ccco2)C(C(C)=O)=C1C	3.81%	
CCCCC1=CC2=CC(=O)C(C)(OC(=O)CC)C(=O)C2=CN1Cc1ccc(OC)cc1 (stereo unspecified)	4.06%	
COC(=O)C1=C(C)N(CC2CC2)C(=O)N[C@H]1c1ccccc1	3.19%	
CCCCc1nc2c(c3c1C[C@H](C)OC3)CN(S(=O)(=O)c1ccc(C#N)cc1)CC2	4.52%	
